Data on 40 compounds can be found in PubChem BioAssay (Tox21).

A number with no mark means an inactive call. The source made the active and inactive calls. The call rests on the fitted dose curve; in most records, active means well fitted curve in the direction sought with a large enough effect in the repeat runs; inconclusive means weak or mixed curves; inactive means flat fitted curve, though single readings scatter.
On the % scale 0 is the no-effect control and ±100 the full control effect.

This assay is described as follows: qHTS assay to test for compound auto fluorescence at 460 nm (blue) in HEK293 cell free culture (AID 720681). Conditions: cell-free medium, autofluorescence 405/460 nm (blue); series mostly up to 91.3 µM; fluorescence, % of fluorescent control: at the top concentration. The text has this:
U.S. Tox21 Program National Center for Advancing Translational Sciences [NCATS] NIH Chemical Genomics Center [NCGC] U.S. Environmental Protection Agency [EPA] National Institutes of Environmental Health Sciences [NIEHS] National Toxicology Program [NTP] U.S. Food and Drug Administration [FDA] Tox21 Assay Overview: Compound auto fluorescence often interferes with screening of the compound library against various biological targets and signaling pathways. Some of these compounds may have fluorophoric properties. Such properties may interfere with the assay outputs resulting in false positives and/or negatives. To decrease such complications and ensure the compound activities are relevant in terms of biological response, the Tox21 10K compound library was screened for auto fluorescence. From the fluorophores used as reporter signals in our screening assays, the auto fluorescence equivalencies of compounds against three fluorophores have been evaluated: Triamterene, Fluorescein and Rose Bengal sodium for blue, green and red fluorescence, respectively. The fluorescence intensities were measured using Excitation/Emission wavelengths at 405/460nm, 485/535nm and 540/590nm for blue, green and red labels, respectively. This assay includes the blue fluorescence data.
Tox21 Assay Protocol Summary: 5 uL of culture medium (DMEM containing 10% FBS) per well was dispensed into black wall/clear bottom 1536-well plates using a Multidrop Combi Dispenser (ThermoFisher Scientific, Waltham, MA). After 23 nL compound or DMSO vehicle was transferred into assay plate by a pintool work station (Kalypsys, San Diego, CA), fluorescence intensities in the assay plates were measured by an Envision (PerkinElmer, Shelton, CT) plate reader using three labels for measuring blue, green and red fluorescence at […] 460, 535 and 590nm respectively.
On the technique in general: In qHTS, concentration-response curves come from the screen itself.
As for `CCOC(=O)/C=C(C)/C=C/C[C@@H](C)CCCC(C)C`, the compound was classed as inactive. On to `CC(=O)CCc1ccc2c(c1)OCO2`, for which the “fluorescence, % of fluorescent control” value was 0.0195%.

As for `Cc1ncc2n1-c1ccc(Cl)cc1C(c1ccccc1F)=NC2`, the “fluorescence, % of fluorescent control” value was 0.964% [at 46 µM]. Still for that read-out and setting: next, `O=NN1CCCCC1`: -0.2%; `CCOP(=S)(OCC)Oc1cc(-c2ccccc2)on1`: 0.117%; `Cc1cccc(C#N)c1`: 0.0779%. Turning to `Cc1ncc(CNC(=O)N(CCCl)N=O)c(N)n1`, the “fluorescence, % of fluorescent control” value is 0.0257% [at 46 µM]. Take `C[C@]1(O)CC[C@H]2[C@@H]3CCC4=CC(=O)CC[C@]4(C)[C@@]3(F)[C@@H](O)C[C@@]21C`: the compound was classed as inactive. As for `[Cl][Sn]([Cl])([Cl])[Cl]`, the “fluorescence, % of fluorescent control” value is 0.0103% [at 95.7 µM]. The same measure, in the same setting: next, `CCOP(=S)(OCC)Oc1ncn(-c2ccccc2)n1`: -0.0652%; `N#CCBr`: -0.0393% [at 95.7 µM]. The same measure, in the same setting: next, `c1cc2c(c(N3CCNCC3)c1)OCCO2`: 0.132% [at 46 µM]; `Cc1ncsc1CCCl`: 0.0996% [at 46 µM]; `CCOC(=O)N(C)C(=O)CSP(=S)(OCC)OCC`: -0.0862%.

For `[As]#[In]`, the “fluorescence, % of fluorescent control” value was -0.157%. As to `COC(=O)c1c(C(F)F)nc(C(F)(F)F)c(C2=NCCS2)c1CC(C)C`, the “fluorescence, % of fluorescent control” value was 0.204%. On the same count and under the same terms, under `CCCSP(=O)(OCC)Oc1ccc(Br)cc1Cl` (stereo not given) stands -0.188% [at 46 µM]; under `CCc1cc2c(s1)-n1c(C)nnc1CN=C2c1ccccc1Cl`, 0.0115% [at 46 µM]; under `COc1cc(OC)nc(NC(=O)NS(=O)(=O)c2ncccc2C(=O)N(C)C)n1`, 0.0918%. As to `CCCSP(=S)(OCC)Oc1ccc(Cl)cc1Cl` (stereo not given), the “fluorescence, % of fluorescent control” value is -0.155%.

In the case of `C[N+](=O)[O-]`, the “fluorescence, % of fluorescent control” value is 0.105%. Same read-out and setting: under `CC(=O)C(Cl)Cl` stands 0% [at 95.7 µM]; under `O=C1c2ccccc2C(=O)c2ccccc21`, 0.0904% [at 46 µM].

With `COC(=O)C(C)Oc1ccc(Oc2ccc(Cl)cc2Cl)cc1` (stereo not given), the “fluorescence, % of fluorescent control” value is -0.0234%. As for `CCC1(c2ccccc2)C(=O)NC(=O)NC1=O`, the result was inactive. For `CCOP(=S)(Oc1cnc(C(C)(C)C)nc1)OC(C)C` (stereo not given), the “fluorescence, % of fluorescent control” value was -0.052%. Still for that read-out and setting: under `COc1cccc2c1cc([N+](=O)[O-])c1c(C(=O)O)cc3c(c12)OCO3` stands -0.338%; under `Nc1cnn(-c2ccccc2)c(=O)c1Cl`, -0.297%. Same read-out and setting: next, `CCC(C)(C)c1cc(-n2nc3ccccc3n2)c(O)c(C(C)(C)CC)c1`: -0.0614% [at 95.7 µM]; `CS(=O)(=O)c1cc(C(F)(F)F)ccc1C(=O)c1cnoc1C1CC1`: -0.112%; `O=CNC(N1CCN(C(NC=O)C(Cl)(Cl)Cl)CC1)C(Cl)(Cl)Cl` (stereo not given): 0.0051%. Same read-out and setting: next, `COC(=O)C1=CCCN(C)C1`: 0.0047% [at 46 µM]; `CCC(C)n1c(=O)[nH]c(C)c(Br)c1=O` (stereo not given): 0.157%. On to `COc1cc(OC)nc(Sc2cccc(Cl)c2C(=O)O)n1`, for which the “fluorescence, % of fluorescent control” value is -0.0884%. Same read-out and setting: under `CC(C=O)Cc1ccc2c(c1)OCO2` (stereo not given) stands 0.0696%; under `Cc1coc2c1CCC(C)C2` (stereo not given), 1.76% [at 95.7 µM]; under `ClCC(Cl)(Cl)Cl`, -0.118% [at 95.7 µM]. Take `CC(=O)CC(c1ccc(Cl)cc1)c1c(O)c2ccccc2oc1=O` (stereo not given): the “fluorescence, % of fluorescent control” value was 0.0095% [at 95.7 µM]. For `O=C1OC(c2ccc(O)c(S(=O)(=O)O)c2)(c2ccc(O)c(S(=O)(=O)O)c2)c2c(Br)c(Br)c(Br)c(Br)c21`, the “fluorescence, % of fluorescent control” value is 0.0063% [at 46 µM]. Same read-out and setting: under `O=C1OC(=O)C2C1C1(Cl)C(Cl)=C(Cl)C2(Cl)C1(Cl)Cl` (stereo not given) stands -0.0382% [at 95.7 µM].
